# Sampled rows, rich in hits. Any-hit rate of the full collection: about 7.9%.
# KB-3-1 tox = qHTS assay for MDR1-selective chemotherapeutics: Primary screen using the parental adenocarcinoma cell KB-3-1. 400,000 compounds, 1.4% hits. KB-3-1 viability, CellTiter-Glo ATP luminescence, 72 h. Potency, µM (top dose mostly 46.1 µM), actives largely listed as cytotoxic; also: % is scaled to controls: 0 for no effect and ±100 for the full control effect; nearly all actives have a fitted effect of over 60% in size
#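 Parental KB-3-1 viability, qHTS format: 72 h compound exposure, 37 °C; CellTiter-Glo; media-only wells and DMSO plates as controls; concentration-effect fits on corrected data.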
# HT1080 IDH1KD tx = qHTS for induction of synthetic lethality in tumor cells producing 2HG: qHTS for the HT-1080-IDH1KD cell line | HT-1080 IDH1 knockdown viability, ATP luminescence, 48 h | Potency, µM (titrated, usually from 46.1 µM), inactives show at the highest dose activity, negative = toxicity, most hits filed as cytotoxic | 360,000 compounds, 2% hits | AID 686971, 2013;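 also: 0% = DMSO wells and -100% = cell-free medium wells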
#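 IDH1KD HT-1080 cells, 750/well, RPMI + 5% FBS; compound pinned after 2 h settling; 48 h, 37 °C; CellTiter-Glo luminescence; % activity normalised to DMSO and no-cell wells; curves fitted, classed by r2 and efficacy.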
# SW480 rereplic = A quantitative high throughput screen for small molecules that induce DNA re-replication in SW480 colon adenocarcinoma cells; SW480 DNA re-replication, Hoechst DNA content imaging, 48 h; Potency, µM (doses to about 46.1 µM), for the others: top-dose re-replication activation, hits mostly activators; 340,000 compounds, 1.8% hits; AID 624297, 2012; also: % of control where 0% means no effect; nearly all actives have a fitted effect of over 55% in size
#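 SW480 cells exposed to compounds for 48 hr at 37 C, 5% CO2, then Hoechst-stained 40 min. Nuclear DNA content imaged by fluorescence scanning (405 nm excitation, 500-530 nm emission); re-replication scored as increased high-intensity nuclei.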
# HT1080NT lethal = qHTS for induction of synthetic lethality in tumor cells producing 2HG: qHTS for the HT-1080-NT fibrosarcoma cell line. 360,000 compounds, 1.6% hits. Potency, µM (highest dose often 46.1 µM), for inactives: at the top dose activity, negative = less viability, hits mostly cytotoxic. HT-1080-NT fibrosarcoma viability, CellTiter-Glo ATP luminescence, 48 h. AID 686970, 2013;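 also: NT is the 2HG producing partner of a matched IDH1 knockdown line; 0% = DMSO-treated cells and -100% = media-only wells without cells; nearly all actives have a fitted effect of over 55% in size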
#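 Read-out is CellTiter-Glo luminescence after 10 minutes at room temperature, following 48 hours' compound treatment of HT-1080-NT cells (750 cells/well, RPMI, 5% FBS, 37 degrees C).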
# KB-V1 MDR tox = qHTS assay for MDR1-selective chemotherapeutics: Primary screen using the drug-selected MDR subline cells KB-V1; 400,000 compounds, 3.4% hits; Potency, µM (highest dose often 46.1 µM), actives largely listed as cytotoxic; KB-V1 MDR cells viability, CellTiter-Glo, 72 h; also: % is scaled to controls: 0 for no effect and ±100 for the full control effect; nearly all actives have a fitted effect of over 60% in size
#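 Cytotoxicity toward P-gp-expressing KB-V1 cells was determined as loss of CellTiter-Glo luminescence after 72 h at 37 degrees C. Compounds were tested in quantitative HTS format across a concentration range, with curves fitted to normalized data.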
# MCF10A rereplic = A quantitative high throughput screen for small molecules that induce DNA re-replication in MCF 10a normal breast cells. MCF 10A DNA re-replication, Hoechst nuclear intensity, 48 h. AID 624296, 2012. 350,000 compounds, 2.9% hits. Potency, µM (titrated, usually from 46.1 µM), without a hit: at the highest dose activity, positive = re-replication, most hits filed as activators; also: % of control where 0% means no effect; nearly all actives have a fitted effect of over 50% in size
# * = called active by the depositor; i = inactive; ? = inconclusive; · = not tested or not shown; [ ] = dose if it differs, or a comment. Calls follow the shape of the dose curve; as a rule, active = well fitted curve in the direction sought with a large enough effect; inconclusive = small, poorly fitted or top-dose-only effect, or another doubt; inactive = no such curve, though single readings can be large; an effect the other way counts as inactive or inconclusive. Potency is read from the fitted curve at half-maximal effect.
SMILES,KB-3-1 tox,HT1080 IDH1KD tx,SW480 rereplic,HT1080NT lethal,KB-V1 MDR tox,MCF10A rereplic
COc1ccc(CNCCCn2cnc(C(=O)Nc3ccc(C)c(C)c3)n2)cc1,i,-11%,-51%,-7%,i,-1%
O=C(Nc1cccc(S(=O)(=O)N2CCCCC2)c1)c1ccc(OCC2CCCO2)cc1 (stereo not given),i,-11%,6%,-12%,8.2µM*,7%
Cc1ccc(C)c2[nH]c(=O)c(CN(Cc3nnnn3C3CCCCC3)CC3CCCO3)cc12 (stereo not given),i,?,25%,-20%,i,?
NC(=O)c1ccc(NS(=O)(=O)c2ccc(Br)s2)cc1,i,0%,5%,2%,i,-1%
O=C1N(CCCN2C(=O)C3(OCCO3)c3ccccc32)c2ccccc2C12OCCO2,i,-19%,-10%,-7%,12µM*,5%
CCOC(=O)C(O)C1CCc2c([nH]c3ccc(C)cc23)C1=O (stereo not given),?,0%,?,-7%,18µM*,?
CC(C)(C)C(=O)Nc1cc(-c2cccc(Br)c2)nn1-c1ccccc1,i,·,·,·,i,·
CCCCN(C)CCNC(=O)c1ccc(Cn2c(=S)[nH]c3ccc(Br)cc3c2=O)cc1,i,15µM*,-5%,21µM*,i,2%
CCC(C)n1c(=N)c(C(=O)NC2CCCC2)cc2c(=O)n3ccccc3nc21 (stereo not given),i,·,·,·,i,·
CC(NC(=O)CNC(=O)C1CCCCC1)c1ccc(S(N)(=O)=O)cc1 (stereo not given),i,-3%,-17%,-20%,i,-24%
COc1cccc(C(Nc2ccccc2)c2ccc3ccc(C)nc3c2O)c1 (stereo not given),?,7.3µM*,·,10µM*,?,·
COc1ccc(CC(=O)Nc2ccc(-c3cn4ccc(C)cc4n3)cc2)cc1,i,?,?,15µM*,?,?
CC1CCCN(CC(O)COc2ccc(-c3ccccc3)cc2)C1 (stereo not given),?,?,?,18µM*,i,?
CCCc1nnc(SCC(=O)Nc2ccc(OCC)cc2)n1N,i,10%,-4%,3%,?,1%
CSc1nccc(-c2nn(-c3ccc(C)cc3)ccc2=O)n1,5.2µM*,8.2µM*,13µM*,?,2.9µM*,8.2µM*
CNC(=O)C1Cc2c(-c3ccc4c(c3)OCO4)ccnc2O1 (stereo not given),i,-1%,·,-2%,i,·
CCCn1nc(NC(=O)c2ccncc2)c2cc3ccccc3nc21,i,-10%,1%,-1%,i,5%
Cc1ccc(C(=O)/C=C/c2ccc(-c3ccc(C)cc3)o2)cc1,i,-5%,69%,0%,i,21µM*
O=C(O)CCCn1cc(NC(=O)COc2ccccc2F)cn1,i,7%,-9%,22%,?,-7%
CC(=O)NNC(=O)CC(=O)Nc1nc(C23CC4CC(CC(C4)C2)C3)cs1,i,?,-1%,?,i,?
CCn1c2ccccc2c2cc(NC(=O)c3cc(OC)cc(OC)c3)ccc21,?,1.5µM*,0.65µM*,1.3µM*,2.3µM*,1.5µM*
Fc1cccc(Cl)c1C1SCc2nc3ccccc3n21 (stereo not given),23µM*,?,·,?,23µM*,·
CCOc1ccccc1NC(=O)C(=O)N/N=C/c1cc(Br)ccc1O,?,?,0.82µM*,?,i,-10%
CC(C)CN(C(=O)CSc1ccc2c(c1)OCCO2)c1c(N)n(CC(C)C)c(=O)[nH]c1=O,i,0%,0%,2%,i,3%
CCOc1cc(CNCCO)cc(Br)c1OCc1cccs1,i,11µM*,3%,?,i,-3%
SMILES,KB-3-1 tox,HT1080 IDH1KD tx,SW480 rereplic,HT1080NT lethal,KB-V1 MDR tox,MCF10A rereplic
COc1cccc(CN(C)CC(=O)Nc2cccc(S(=O)(=O)N(C)c3ccccc3)c2)c1OC,?,-2%,-2%,3%,2.6µM*,?
COC(=O)CC(=O)CSc1nc2c(cc1C#N)CCC2,i,?,?,?,?,1.6µM*
C=CCn1c(SCC(=O)NC2CCCCC2)nnc1-c1ccc(OC)cc1,i,16%,-8%,15%,4.1µM*,-38%
COc1cc2ncnc(Nc3ccc(F)c(Cl)c3)c2cc1OCCCN1CCOCC1,·,·,15%,·,·,30µM*
c1cc2c3c(cccc3c1)C(N1CCCCCC1)=N2,i,-3%,-1%,0%,i,-8%
CCOc1ccc(NC(=O)CSc2nnc(-c3ccco3)n2N)cc1,?,-11%,59%,-2%,i,-2%
O=C(CSc1nc(Nc2ccccc2)nc(N2CCOCC2)n1)Nc1ccccc1Cl,i,-4%,?,-6%,15µM*,?
Cc1ccc(NC(=O)CN2C(=O)CC(c3ccc(F)cc3)=Nc3ccccc32)cc1F,i,·,·,·,i,·
CCOc1ccc(CCNC(=O)C2CC(=O)N(Cc3ccc(OC)cc3)C2)cc1OCC (stereo not given),i,0%,1%,5%,i,-3%
COc1ccc(Nc2ccc(S(=O)(=O)N3CCCCCC3)cc2[N+](=O)[O-])cc1,?,-16%,-145%,-14%,2.9µM*,-5%
CCCCCCn1c2c(c(=N)c3c1CCC3)CCC2,2.1µM*,1.6µM*,1%,1.6µM*,i,15%
Cc1cccc(N2CCN(S(=O)(=O)c3ccc4c(c3)C(C)(C)C(=O)N4C)CC2C)c1 (stereo not given),i,0%,-7%,-16%,i,1%
Cc1ccc(SCc2ccc(C(=O)NCc3ccncc3)cc2)cc1,i,-15%,8%,-14%,18µM*,-8%
